{
  "source": "ChEMBL document CHEMBL4513146",
  "about": "“CO-ADD screening of Karazin Kharkiv National University (Ukraine) compounds”",
  "note": "Potency and affinity values are given separately.",
  "data": [
    {"test_system": "Klebsiella pneumoniae", "conditions": "Concentration 32 ug.mL-1;; ASSAY_TEST Inhibition of Bacterial Growth; detection method Absorption (OD600); MEDIA CAMHB; plate type 384well; NBS; CORNING #3640; time 18 hr", "units": {"Inhibition": "%"}, "values": [
      {"molecule": "Cc1c(Cl)cccc1-n1ccn2c(=O)n(Cc3ccccc3Cl)nc2c1=O", "Inhibition": -1.96},
      {"molecule": "CCc1nnc2ccc(S(=O)(=O)N(Cc3cccc(F)c3)c3ccc(OC)cc3)cn12", "Inhibition": -6.85},
      {"molecule": "COc1cccc(CNC(=O)CSc2nnc3c4cc(-c5ccc(C)cc5)nn4ccn23)c1", "Inhibition": -13.2},
      {"molecule": "CCC(C)NC(=O)c1ccc2c(=O)n(CCC(C)C)c3nn(CC#N)c(=O)n3c2c1", "note": "(stereo not given)", "Inhibition": 14.77},
      {"molecule": "Cc1nnc2c(S(=O)(=O)N(Cc3ccccc3F)c3ccc(C(C)C)cc3)cccn12", "Inhibition": 0.43},
      {"molecule": "COc1ccc(CNC(=O)CCc2nnc3c(N4CCCCC4)nc4ccccc4n23)cc1OC", "Inhibition": 15.18},
      {"molecule": "COc1ccc(Cl)cc1NC(=O)Cn1nc2c3cc(-c4ccc(C)cc4)nn3ccn2c1=O", "Inhibition": 5.55},
      {"molecule": "Cc1ccc(Oc2nccn3c(=O)n(CC(=O)Nc4ccc(Br)cc4)nc23)cc1", "Inhibition": 6.74},
      {"molecule": "CCc1nnc2c(S(=O)(=O)N(Cc3cccc(OC)c3)c3ccccc3)cccn12", "Inhibition": 11.28},
      {"molecule": "O=C(Cn1nc2ccc(Sc3ccccc3)nn2c1=O)Nc1ccc(Cl)cc1", "Inhibition": 9.24},
      {"molecule": "Cc1ccc(C)c(-c2cc3c4nnc(SCC(=O)Nc5cccc(Br)c5)n4ccn3n2)c1", "Inhibition": -2.64},
      {"molecule": "COc1ccc(CN(c2ccc(F)cc2)S(=O)(=O)c2cccn3cnnc23)cc1F", "Inhibition": 9.98},
      {"molecule": "Cc1ccc(NC(=O)Cn2nc3ccc(SC(C)(C)C)nn3c2=O)cc1Cl", "Inhibition": 12.42},
      {"molecule": "COc1ccc(NC(=O)Cn2nc3c(N4CCOCC4)nccn3c2=O)cc1Cl", "Inhibition": -0.16},
      {"molecule": "COc1cccc(CN(c2ccc(C)c(F)c2)S(=O)(=O)c2ccc3nncn3c2)c1", "Inhibition": 1.02},
      {"molecule": "Cc1cc2nn(CC(=O)NCc3ccco3)c(=O)n2c(Nc2ccc(C)c(F)c2)n1", "Inhibition": 7.94},
      {"molecule": "O=C(CSc1nnc2c(=O)n(-c3ccccc3)ccn12)Nc1ccc2c(c1)OCCO2", "Inhibition": 7.64},
      {"molecule": "CC(C)c1ccc(N(Cc2ccccc2)S(=O)(=O)c2cccn3cnnc23)cc1", "Inhibition": 5.94},
      {"molecule": "Cc1cccc(CSc2nnc3c(=O)n(-c4ccc(Br)cc4)ccn23)c1", "Inhibition": -2.02},
      {"molecule": "Cc1ccc(Cn2nc3c(=O)n(-c4cccc(Cl)c4C)ccn3c2=O)cc1", "Inhibition": 10.23},
      {"molecule": "COc1cccc(Sc2nc3ccccc3n3c(=O)n(CC(=O)Nc4cccc(C#N)c4)nc23)c1", "Inhibition": 5.87},
      {"molecule": "COc1ccc(NC(=O)Cn2nc3c(Oc4cccc(F)c4)nccn3c2=O)cc1", "Inhibition": -11.98},
      {"molecule": "Cc1ccc(-c2ccc3nn(CC(=O)NC4CCCCC4)c(=O)n3n2)cc1C", "Inhibition": 13.52},
      {"molecule": "COc1ccc(NC(=O)Cn2nc3ccc(-c4ccc(Cl)cc4)nn3c2=O)cc1", "Inhibition": 12.68},
      {"molecule": "O=c1n(Cc2ccccc2F)nc2ccc(S(=O)(=O)N3CCCCCC3)cn12", "Inhibition": 2.58},
      {"molecule": "Cc1ccc(-c2ccc3nn(CC(=O)Nc4ccc(Br)cc4)c(=O)n3n2)cc1C", "Inhibition": 12.28},
      {"molecule": "CCc1nnc2c(S(=O)(=O)N(Cc3ccc(F)cc3)c3cccc(Cl)c3)cccn12", "Inhibition": 0.19},
      {"molecule": "Cc1cc2nn(CC(=O)Nc3cccc(C)c3C)c(=O)n2c(Nc2ccc(C)c(F)c2)n1", "Inhibition": 16.72},
      {"molecule": "Cc1ccc(NC(=O)Cn2nc3cc(C)nc(Nc4ccc(F)c(C)c4)n3c2=O)cc1", "Inhibition": 11.85},
      {"molecule": "COc1ccccc1NC(=O)Cn1nc2n(CCCOC(C)C)c(=O)c3ccccc3n2c1=O", "Inhibition": 12.77},
      {"molecule": "Cc1ccc(-c2cc3c4nn(CC(=O)Nc5ccc6c(c5)OCO6)c(=O)n4ccn3n2)cc1C", "Inhibition": 2.27},
      {"molecule": "Cc1cccc(NC(=O)c2ccc3nnc(SCC(=O)Nc4ccc(Br)cc4)n3c2)c1", "Inhibition": 7.72},
      {"molecule": "CC(C)NC(=O)CCn1c(=O)c2cc(Cl)ccc2n2c(=O)n(CC#N)nc12", "Inhibition": 4.55},
      {"molecule": "CC(C)NC(=O)Cn1nc2nc(Nc3ccc(F)cc3)ccn2c1=O", "Inhibition": 12.23},
      {"molecule": "COc1ccc(-c2cc3c4nnc(SCC(=O)Nc5cc(Cl)ccc5C)n4ccn3n2)cc1", "Inhibition": 0.68},
      {"molecule": "CCOc1ccccc1CNC(=O)CCc1nnc2ccc(-c3ccccc3)nn12", "Inhibition": 9.31},
      {"molecule": "CCCCn1c(=O)c2sccc2n2c(CCC(=O)NCCC34CC5CC(CC(C5)C3)C4)nnc12", "Inhibition": 8.76},
      {"molecule": "COc1cc(OC)c(NC(=O)Cn2nc3c(N4CCOCC4)nccn3c2=O)cc1Cl", "Inhibition": 1.91},
      {"molecule": "O=c1n(Cc2ccc3c(c2)OCO3)nc2c(S(=O)(=O)N3CCCC3)cccn12", "Inhibition": 5.42},
      {"molecule": "COc1ccc(NC(=O)Cn2nc3c(Sc4ccccc4)nccn3c2=O)c(OC)c1", "Inhibition": 2.54}
    ]},
    {"test_system": "Candida albicans", "conditions": "Concentration 32 ug.mL-1; ASSAY_TEST Inhibition of Fungal Growth; detection method Absorption (OD530)", "units": {"Inhibition": "%"}, "values": [
      {"molecule": "Cc1c(Cl)cccc1-n1ccn2c(=O)n(Cc3ccccc3Cl)nc2c1=O", "Inhibition": -2.16},
      {"molecule": "CCc1nnc2ccc(S(=O)(=O)N(Cc3cccc(F)c3)c3ccc(OC)cc3)cn12", "Inhibition": 1.92},
      {"molecule": "COc1cccc(CNC(=O)CSc2nnc3c4cc(-c5ccc(C)cc5)nn4ccn23)c1", "Inhibition": 4.52},
      {"molecule": "CCC(C)NC(=O)c1ccc2c(=O)n(CCC(C)C)c3nn(CC#N)c(=O)n3c2c1", "note": "(stereo not given)", "Inhibition": 0.65},
      {"molecule": "Cc1nnc2c(S(=O)(=O)N(Cc3ccccc3F)c3ccc(C(C)C)cc3)cccn12", "Inhibition": 0.44},
      {"molecule": "COc1ccc(CNC(=O)CCc2nnc3c(N4CCCCC4)nc4ccccc4n23)cc1OC", "Inhibition": 6.91},
      {"molecule": "COc1ccc(Cl)cc1NC(=O)Cn1nc2c3cc(-c4ccc(C)cc4)nn3ccn2c1=O", "Inhibition": 14.91},
      {"molecule": "Cc1ccc(Oc2nccn3c(=O)n(CC(=O)Nc4ccc(Br)cc4)nc23)cc1", "Inhibition": 10.23},
      {"molecule": "CCc1nnc2c(S(=O)(=O)N(Cc3cccc(OC)c3)c3ccccc3)cccn12", "Inhibition": 4.76},
      {"molecule": "O=C(Cn1nc2ccc(Sc3ccccc3)nn2c1=O)Nc1ccc(Cl)cc1", "Inhibition": 8.96},
      {"molecule": "Cc1ccc(C)c(-c2cc3c4nnc(SCC(=O)Nc5cccc(Br)c5)n4ccn3n2)c1", "Inhibition": 49.44},
      {"molecule": "COc1ccc(CN(c2ccc(F)cc2)S(=O)(=O)c2cccn3cnnc23)cc1F", "Inhibition": 3.76},
      {"molecule": "Cc1ccc(NC(=O)Cn2nc3ccc(SC(C)(C)C)nn3c2=O)cc1Cl", "Inhibition": 1.72},
      {"molecule": "COc1ccc(NC(=O)Cn2nc3c(N4CCOCC4)nccn3c2=O)cc1Cl", "Inhibition": 2.64},
      {"molecule": "COc1cccc(CN(c2ccc(C)c(F)c2)S(=O)(=O)c2ccc3nncn3c2)c1", "Inhibition": -0.35},
      {"molecule": "Cc1cc2nn(CC(=O)NCc3ccco3)c(=O)n2c(Nc2ccc(C)c(F)c2)n1", "Inhibition": 7.51},
      {"molecule": "O=C(CSc1nnc2c(=O)n(-c3ccccc3)ccn12)Nc1ccc2c(c1)OCCO2", "Inhibition": 0.98},
      {"molecule": "CC(C)c1ccc(N(Cc2ccccc2)S(=O)(=O)c2cccn3cnnc23)cc1", "Inhibition": 6.69},
      {"molecule": "Cc1cccc(CSc2nnc3c(=O)n(-c4ccc(Br)cc4)ccn23)c1", "Inhibition": 2.08},
      {"molecule": "Cc1ccc(Cn2nc3c(=O)n(-c4cccc(Cl)c4C)ccn3c2=O)cc1", "Inhibition": 6.45},
      {"molecule": "COc1cccc(Sc2nc3ccccc3n3c(=O)n(CC(=O)Nc4cccc(C#N)c4)nc23)c1", "Inhibition": 14.41},
      {"molecule": "COc1ccc(NC(=O)Cn2nc3c(Oc4cccc(F)c4)nccn3c2=O)cc1", "Inhibition": 4.65},
      {"molecule": "Cc1ccc(-c2ccc3nn(CC(=O)NC4CCCCC4)c(=O)n3n2)cc1C", "Inhibition": 3.29},
      {"molecule": "COc1ccc(NC(=O)Cn2nc3ccc(-c4ccc(Cl)cc4)nn3c2=O)cc1", "Inhibition": 0.32},
      {"molecule": "O=c1n(Cc2ccccc2F)nc2ccc(S(=O)(=O)N3CCCCCC3)cn12", "Inhibition": 0.84},
      {"molecule": "Cc1ccc(-c2ccc3nn(CC(=O)Nc4ccc(Br)cc4)c(=O)n3n2)cc1C", "Inhibition": 10.19},
      {"molecule": "CCc1nnc2c(S(=O)(=O)N(Cc3ccc(F)cc3)c3cccc(Cl)c3)cccn12", "Inhibition": 5.46},
      {"molecule": "Cc1cc2nn(CC(=O)Nc3cccc(C)c3C)c(=O)n2c(Nc2ccc(C)c(F)c2)n1", "Inhibition": 5.25},
      {"molecule": "Cc1ccc(NC(=O)Cn2nc3cc(C)nc(Nc4ccc(F)c(C)c4)n3c2=O)cc1", "Inhibition": 7.21},
      {"molecule": "COc1ccccc1NC(=O)Cn1nc2n(CCCOC(C)C)c(=O)c3ccccc3n2c1=O", "Inhibition": 2.2},
      {"molecule": "Cc1ccc(-c2cc3c4nn(CC(=O)Nc5ccc6c(c5)OCO6)c(=O)n4ccn3n2)cc1C", "Inhibition": 33.95},
      {"molecule": "Cc1cccc(NC(=O)c2ccc3nnc(SCC(=O)Nc4ccc(Br)cc4)n3c2)c1", "Inhibition": 7.81},
      {"molecule": "CC(C)NC(=O)CCn1c(=O)c2cc(Cl)ccc2n2c(=O)n(CC#N)nc12", "Inhibition": 6.33},
      {"molecule": "CC(C)NC(=O)Cn1nc2nc(Nc3ccc(F)cc3)ccn2c1=O", "Inhibition": 2.08},
      {"molecule": "COc1ccc(-c2cc3c4nnc(SCC(=O)Nc5cc(Cl)ccc5C)n4ccn3n2)cc1", "Inhibition": 28.62},
      {"molecule": "CCOc1ccccc1CNC(=O)CCc1nnc2ccc(-c3ccccc3)nn12", "Inhibition": 0.83},
      {"molecule": "CCCCn1c(=O)c2sccc2n2c(CCC(=O)NCCC34CC5CC(CC(C5)C3)C4)nnc12", "Inhibition": -0.35},
      {"molecule": "COc1cc(OC)c(NC(=O)Cn2nc3c(N4CCOCC4)nccn3c2=O)cc1Cl", "Inhibition": 3.65},
      {"molecule": "O=c1n(Cc2ccc3c(c2)OCO3)nc2c(S(=O)(=O)N3CCCC3)cccn12", "Inhibition": 0.37},
      {"molecule": "COc1ccc(NC(=O)Cn2nc3c(Sc4ccccc4)nccn3c2=O)c(OC)c1", "Inhibition": 2.27}
    ]}
  ]
}
